# Reference: PubChem BioAssay (NCI)
# “And” between values parts separate entries of the source, which are not always exact repeats. Identical values can stand only once. About 79,000 compounds went through this panel and 15% of them were active in at least one assay; those are over-represented in the sample as a whole. Some structures have more than one record in an assay (separate samples or runs), and their calls can disagree. The source made the active and inactive calls. No stated cut-off is given here; in the data, active means growth inhibition above about 70%; inactive means the rest.
# What was measured:
# [1] = NCI Yeast Anticancer Drug Screen. Data for the rad50 strain (AID 155);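 further: 0% = growth of vehicle-only cultures of the same strain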; conditions: S. cerevisiae rad50 strain growth inhibition, stronger effect = higher value
# Procedure, shortened: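 Inhibition values express reduced yeast growth in compound-treated cultures relative to vehicle-treated controls.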
# [2] = NCI Yeast Anticancer Drug Screen. Data for the mec2-1 strain (AID 157); conditions: S. cerevisiae mec2-1 strain, stronger effect = higher value
# Procedure, shortened: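 Readout is yeast growth inhibition, normalised to vehicle-treated controls, in the mec2-1 strain exposed to compound.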
# [3] = NCI Yeast Anticancer Drug Screen. Data for the sgs1 mgt1 strain (AID 161);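 further: 0% = growth of cultures given vehicle only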; conditions: S. cerevisiae sgs1 mgt1 strain, stronger effect = higher value
# Procedure, shortened: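 Yeast cells carrying a defined DNA-repair defect were exposed to test compounds. Growth inhibition was measured relative to vehicle-treated controls.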
# [4] = NCI Yeast Anticancer Drug Screen. Data for the cln2 rad14 strain (AID 165);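 further: 0% = growth equal to vehicle treated cultures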; conditions: S. cerevisiae cln2 rad14 strain, stronger effect = higher value
# Procedure, shortened: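 Relative to vehicle controls, growth inhibition of compound-treated cln2 rad14 yeast was recorded.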
# [5] = NCI Yeast Anticancer Drug Screen. Data for the bub3 strain (AID 167); conditions: S. cerevisiae bub3 mutant strain, stronger effect = higher value
# Procedure, shortened: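 Steps: expose the mutant yeast strain to compound; grow alongside vehicle-treated cultures; measure growth; express inhibition against the vehicle cultures.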
# [6] = NCI Yeast Anticancer Drug Screen. Data for the mlh1 rad18 strain (AID 175); conditions: S. cerevisiae mlh1 rad18 strain growth inhibition, stronger effect = higher value
# Procedure, shortened: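 Test agents were incubated with a yeast strain of defined genotype (DNA damage repair defect). Inhibition of growth was derived by comparison with vehicle-exposed cultures.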
# [7] = at 5.0 µM (retest, dose inferred, filed as 0.5)
# [8] = at 50.0 µM (retest, dose inferred, filed as 5.0)
SMILES,"growth inhibition [1, 7]","growth inhibition [1, 8]",growth inhibition ([1]; at 50.0 µM),"growth inhibition [2, 7]","growth inhibition [2, 8]",growth inhibition ([2]; at 50.0 µM),"growth inhibition [3, 7]","growth inhibition [3, 8]",growth inhibition ([3]; at 50.0 µM),"growth inhibition [4, 7]","growth inhibition [4, 8]",growth inhibition ([4]; at 50.0 µM),"growth inhibition [5, 7]","growth inhibition [5, 8]",growth inhibition ([5]; at 50.0 µM),"growth inhibition [6, 7]","growth inhibition [6, 8]",growth inhibition ([6]; at 50.0 µM)
CCCC(O)c1ccc(C)cc1 (centres undefined),11% (inactive) and 1% (inactive),20% (inactive) and 2% (inactive),12.8% (inactive) and -26.4% (inactive),4% (inactive) and 3% (inactive),21% (inactive) and -2% (inactive),33.5% (inactive) and -6.65% (inactive),5% (inactive) and 0% (inactive),33% (inactive) and -1% (inactive),0.4% (inactive) and 15.7% (inactive),5% (inactive) and -1% (inactive),10% (inactive) and 0% (inactive),-43.6% (inactive) and 18.9% (inactive),-2% (inactive) and -3% (inactive),98% (active) and -10% (inactive),-6.05% (inactive) and 14.9% (inactive),7% (inactive) and 5% (inactive),21% (inactive) and 7% (inactive),6.2% (inactive) and -10.3% (inactive)
COc1ccc2c(c1)c[n+](C)c1c3cc(OC)c(OC)cc3ccc21,17% (inactive),23% (inactive),5.2% (inactive) and 37.6% (inactive),23% (inactive),20% (inactive),2.8% (inactive) and 35.4% (inactive),-21% (inactive),47% (inactive),43.2% (inactive) and 48.9% (inactive),-12% (inactive),-8% (inactive),34.6% (inactive) and 13.8% (inactive),8% (inactive),61% (inactive),25.9% (inactive) and 19.1% (inactive),16% (inactive),19% (inactive),-19.9% (inactive) and 32.5% (inactive)
CCCCCCCCCCCCCCCC[N+](C)(C)Cc1cnc[nH]1,99% (active),98% (active),90.3% (active),99% (active),99% (active),91.2% (active),98% (active),99% (active),91.8% (active),95% (active),99% (active),89.7% (active),99% (active),99% (active),91% (active),98% (active),98% (active),89.1% (active)
CC(=O)Nc1cc(C)ccc1C,1% (inactive),-3% (inactive),-36.6% (inactive) and -46.2% (inactive),-2% (inactive),0% (inactive),15.4% (inactive) and -28.3% (inactive),0% (inactive),-3% (inactive),-1.25% (inactive) and -9.15% (inactive),-3% (inactive),4% (inactive),51.8% (inactive) and 34.4% (inactive),0% (inactive),-3% (inactive),42.2% (inactive) and -9.35% (inactive),3% (inactive),-4% (inactive),-36.9% (inactive) and -2% (inactive)
CC(=O)NC1C(O)OC(CO)C(OC2OC(CO)C(O)C(O)C2NC(=O)NCCCCCCNC(=O)n2cc(F)c(=O)[nH]c2=O)C1O (centres undefined),3% (inactive) and 85% (active),58% (inactive) and 98% (active),43.1% (inactive) and 91.9% (active),-5% (inactive) and 78% (active),70% (active) and 99% (active),72.2% (active) and 93.5% (active),7% (inactive) and 93% (active),81% (active) and 98% (active),78.8% (active) and 88.5% (active),8% (inactive) and 52% (inactive),20% (inactive) and 98% (active),24.8% (inactive) and 63.7% (inactive),5% (inactive) and 46% (inactive),19% (inactive) and 99% (active),25.2% (inactive) and 75.5% (active),4% (inactive) and 87% (active),48% (inactive) and 98% (active),37% (inactive) and 86.8% (active)
O=C(O)C#CC(=O)O,22% (inactive),76% (active),76.2% (active) and 1.25% (inactive),20% (inactive),20% (inactive),85.7% (active) and -6.9% (inactive),28% (inactive),63% (inactive),76.2% (active) and 12.3% (inactive),31% (inactive),30% (inactive),17.6% (inactive) and 1.65% (inactive),26% (inactive),38% (inactive),60% (inactive) and -7.7% (inactive),35% (inactive),60% (inactive),75.5% (active) and 15.1% (inactive)
N#Cc1c(/N=C/c2ccccc2Cl)sc2c1CCC2,18% (inactive),-14% (inactive),20.1% (inactive),-14% (inactive),-4% (inactive),-0.55% (inactive),-1% (inactive),10% (inactive),12.1% (inactive),26% (inactive),11% (inactive),4.2% (inactive),0% (inactive),-10% (inactive),23.9% (inactive),-1% (inactive),-20% (inactive),13.2% (inactive)
COc1ccc2cc(C(C)=O)c3ccccc3c2c1,11% (inactive),93% (active),94.2% (active),-34% (inactive),95% (active),86.5% (active),1% (inactive),88% (active),96.2% (active),-2% (inactive),77% (active),-8.2% (inactive),-68% (inactive),94% (active),2.7% (inactive),2% (inactive),95% (active),97% (active)
CCO/C(=C\C=O)C1CCC2C3CC=C4CC(OC(C)=O)CCC4(C)C3CCC12C (centres undefined),7% (inactive),45% (inactive),63.4% (inactive),-1% (inactive),75% (active),51.5% (inactive),8% (inactive),86% (active),55.9% (inactive),2% (inactive),53% (inactive),55.1% (inactive),-3% (inactive),74% (active),23.4% (inactive),14% (inactive),94% (active),53.5% (inactive)
CCCn1cnc2c(SCc3ccc(Cl)cc3)nc(N)nc21,-7% (inactive),21% (inactive),96.9% (active),-5% (inactive),-10% (inactive),97.5% (active),-3% (inactive),16% (inactive),96.2% (active),-32% (inactive),-64% (inactive),92.8% (active),-20% (inactive),7% (inactive),97% (active),-6% (inactive),36% (inactive),98% (active)
O=C1CCC(c2ccccc2)(C2(c3ccccc3)CCC(=O)O2)O1 (centres undefined),1% (inactive),7% (inactive),17.4% (inactive) and 59.5% (inactive),-4% (inactive),4% (inactive),4.8% (inactive) and 50.9% (inactive),3% (inactive),57% (inactive),12.4% (inactive) and 70.5% (active),4% (inactive),52% (inactive),4.35% (inactive) and 13.1% (inactive),2% (inactive),21% (inactive),13.8% (inactive) and 10.7% (inactive),4% (inactive),47% (inactive),-0.2% (inactive) and 63.1% (inactive)
CC(=O)NC1CCC(C2CCCCC2)CC1C1CCCCC1 (centres undefined),-2% (inactive),85% (active),93.6% (active),-1% (inactive),87% (active),95.7% (active),4% (inactive),93% (active),90.7% (active),1% (inactive),82% (active),89.7% (active),3% (inactive),86% (active),95% (active),-1% (inactive),86% (active),92% (active)
Oc1ccc2ccccc2c1Cc1c(O)ccc2ccccc12,-1% (inactive),86% (active),33% (inactive) and 99.2% (active),11% (inactive),96% (active),29.8% (inactive) and 22.7% (inactive),7% (inactive),53% (inactive),44.1% (inactive) and 99.5% (active),-25% (inactive),95% (active),21.6% (inactive) and 97.8% (active),-6% (inactive),95% (active),16.2% (inactive) and 48.6% (inactive),-8% (inactive),89% (active),16.4% (inactive) and 99.3% (active)
